Test results: ChEMBL document CHEMBL3988442, “University of Dundee, Small-Polar-MMV Screening Library” (2021)
For some of these results: Potency and affinity values are given separately.

Assays:
Set-up in all cases: scale not given: direction of the effect not stated beside the values
[1] = target: Protein translocase subunit SecA (Escherichia coli (strain K12)) (UniProt P10408); test: Assay to Identify E. coli SecA ATPase Inhibitors; assay type: functional; conditions: 30 µM
[2] = target: T1, Ubiquitin-activating enzyme e1, putative (Leishmania donovani (strain BPK282A1)) (UniProt E9BSI1); test: Leishmania donovani Ubiquitin Activating Enzyme (LdE1); assay type: functional; conditions: 30 µM
T1 sequence (whole entry): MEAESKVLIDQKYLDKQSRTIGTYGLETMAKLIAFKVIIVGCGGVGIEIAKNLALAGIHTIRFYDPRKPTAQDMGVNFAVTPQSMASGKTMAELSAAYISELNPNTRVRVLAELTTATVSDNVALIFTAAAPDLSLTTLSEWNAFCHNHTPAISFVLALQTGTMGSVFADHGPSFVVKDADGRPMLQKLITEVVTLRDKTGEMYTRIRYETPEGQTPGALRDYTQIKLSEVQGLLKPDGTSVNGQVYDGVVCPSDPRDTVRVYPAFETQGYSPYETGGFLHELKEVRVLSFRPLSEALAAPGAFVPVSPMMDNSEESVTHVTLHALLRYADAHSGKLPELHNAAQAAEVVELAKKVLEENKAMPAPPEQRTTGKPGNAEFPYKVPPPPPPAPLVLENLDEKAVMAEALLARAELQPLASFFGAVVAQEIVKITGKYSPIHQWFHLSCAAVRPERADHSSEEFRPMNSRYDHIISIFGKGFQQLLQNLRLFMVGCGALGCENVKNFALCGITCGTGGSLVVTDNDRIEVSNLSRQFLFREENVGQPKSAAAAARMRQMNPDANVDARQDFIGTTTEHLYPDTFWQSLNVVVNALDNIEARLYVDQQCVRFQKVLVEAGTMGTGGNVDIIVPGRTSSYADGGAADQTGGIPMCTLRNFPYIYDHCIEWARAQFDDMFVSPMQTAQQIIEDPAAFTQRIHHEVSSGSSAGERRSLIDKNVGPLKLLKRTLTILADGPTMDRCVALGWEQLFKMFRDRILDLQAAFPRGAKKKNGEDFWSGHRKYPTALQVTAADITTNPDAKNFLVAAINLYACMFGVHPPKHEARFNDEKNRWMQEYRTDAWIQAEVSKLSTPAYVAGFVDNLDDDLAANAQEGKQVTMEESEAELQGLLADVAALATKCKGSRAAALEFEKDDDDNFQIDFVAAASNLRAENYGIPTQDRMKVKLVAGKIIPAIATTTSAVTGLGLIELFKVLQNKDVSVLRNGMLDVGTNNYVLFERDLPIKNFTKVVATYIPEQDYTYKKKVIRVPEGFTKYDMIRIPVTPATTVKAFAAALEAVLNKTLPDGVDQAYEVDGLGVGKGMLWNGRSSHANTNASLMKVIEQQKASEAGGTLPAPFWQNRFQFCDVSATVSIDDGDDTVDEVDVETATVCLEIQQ

[3] = target: AMP-activated protein kinase, AMPK (Homo sapiens) (UniProt P54646+O43741+P54619+Q9UGJ0+Q9Y478+Q13131+Q9UGI9); test: AMP-dependent Kinase enzyme assay. An in vitro enzyme assay that detects ADP turnover that is directly proportional to AMPK activity. This uses naive AMPK that is activated during the assay with MK-8722; assay type: functional; conditions: 30 µM
[4] = target: Sialic acid-binding Ig-like lectin 9 (Homo sapiens) (UniProt Q9Y336); test: Hs-Siglec9 ALPHAscreen SOP 20170721; conditions: 10 µM
Sialic acid-binding Ig-like lectin 9 (Homo sapiens), sequence (Q9Y336 whole entry): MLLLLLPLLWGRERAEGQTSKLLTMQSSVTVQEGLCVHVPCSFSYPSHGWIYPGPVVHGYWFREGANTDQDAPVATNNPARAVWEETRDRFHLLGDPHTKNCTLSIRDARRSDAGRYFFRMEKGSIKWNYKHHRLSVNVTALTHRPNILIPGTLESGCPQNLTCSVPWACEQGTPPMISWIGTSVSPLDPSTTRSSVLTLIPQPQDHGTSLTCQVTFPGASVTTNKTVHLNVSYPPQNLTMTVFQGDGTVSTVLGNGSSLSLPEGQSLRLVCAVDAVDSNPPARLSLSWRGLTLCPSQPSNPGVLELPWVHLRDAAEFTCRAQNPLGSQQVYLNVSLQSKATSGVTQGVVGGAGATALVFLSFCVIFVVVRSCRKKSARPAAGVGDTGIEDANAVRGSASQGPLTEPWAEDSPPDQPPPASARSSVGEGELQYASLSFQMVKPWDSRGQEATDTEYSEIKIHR

Trypanosoma cruzi = test: Trypanosoma cruzi phosphomannomutase and mannose-1-phosphate guanylyltransferase assay; assay type: functional; conditions: 10 µM
[5] = target: T2, Arginase-2, mitochondrial (Homo sapiens) (UniProt P78540); test: in vitro enzyme assay to detect the production of urea directly proportional to the activity of Arginase II; assay type: functional; conditions: 33.3 µM; also: in the data most compounds retested in dose-response had high values
T2 sequence (whole entry): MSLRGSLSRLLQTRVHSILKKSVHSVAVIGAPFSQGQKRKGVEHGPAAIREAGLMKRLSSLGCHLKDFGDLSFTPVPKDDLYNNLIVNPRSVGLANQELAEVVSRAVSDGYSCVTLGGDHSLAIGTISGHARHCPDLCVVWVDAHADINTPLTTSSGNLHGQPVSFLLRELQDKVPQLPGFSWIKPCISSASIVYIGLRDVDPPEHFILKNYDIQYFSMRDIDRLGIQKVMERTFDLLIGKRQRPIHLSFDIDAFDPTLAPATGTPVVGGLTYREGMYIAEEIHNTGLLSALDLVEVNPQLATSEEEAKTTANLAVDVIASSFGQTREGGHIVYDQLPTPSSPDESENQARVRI

[6] = target: T3, Proteasome subunit beta (Trypanosoma cruzi) (UniProt O96673); test: Trypanosoma cruzi proteasome chymotrypsin-like activity (TcProtChymo) assay.; also: in the data most compounds retested in dose-response had high values; assay type: functional; conditions: 9.37 µM
T3 sequence (whole entry): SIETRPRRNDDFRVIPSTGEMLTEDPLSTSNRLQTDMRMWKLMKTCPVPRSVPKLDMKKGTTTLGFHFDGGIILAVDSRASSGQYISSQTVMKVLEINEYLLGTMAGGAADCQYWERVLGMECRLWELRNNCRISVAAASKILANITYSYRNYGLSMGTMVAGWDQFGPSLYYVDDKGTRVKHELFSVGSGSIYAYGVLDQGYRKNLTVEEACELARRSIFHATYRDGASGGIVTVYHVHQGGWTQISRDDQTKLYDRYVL

Homo sapiens = species on record: Homo sapiens; test: To identify inhibition of the IFN signalling (Jak-Stat) pathway via expression of an eGFP reporter gene under the control of an IFN-stimulated response element (ISRE) containing MxA promoter.; assay type: functional; conditions: 30 µM
[7] = target: T4, Tyrosyl-tRNA synthetase, putative (Trypanosoma cruzi (strain CL Brener)) (UniProt Q4DSP6); test: Trypanosoma cruzi tyrosyl tRNA synthetase (TcYRS) _High Tyrosine SOP; assay type: functional; conditions: 30 µM; also: in the data most compounds retested in dose-response had high values
T4 sequence (whole entry): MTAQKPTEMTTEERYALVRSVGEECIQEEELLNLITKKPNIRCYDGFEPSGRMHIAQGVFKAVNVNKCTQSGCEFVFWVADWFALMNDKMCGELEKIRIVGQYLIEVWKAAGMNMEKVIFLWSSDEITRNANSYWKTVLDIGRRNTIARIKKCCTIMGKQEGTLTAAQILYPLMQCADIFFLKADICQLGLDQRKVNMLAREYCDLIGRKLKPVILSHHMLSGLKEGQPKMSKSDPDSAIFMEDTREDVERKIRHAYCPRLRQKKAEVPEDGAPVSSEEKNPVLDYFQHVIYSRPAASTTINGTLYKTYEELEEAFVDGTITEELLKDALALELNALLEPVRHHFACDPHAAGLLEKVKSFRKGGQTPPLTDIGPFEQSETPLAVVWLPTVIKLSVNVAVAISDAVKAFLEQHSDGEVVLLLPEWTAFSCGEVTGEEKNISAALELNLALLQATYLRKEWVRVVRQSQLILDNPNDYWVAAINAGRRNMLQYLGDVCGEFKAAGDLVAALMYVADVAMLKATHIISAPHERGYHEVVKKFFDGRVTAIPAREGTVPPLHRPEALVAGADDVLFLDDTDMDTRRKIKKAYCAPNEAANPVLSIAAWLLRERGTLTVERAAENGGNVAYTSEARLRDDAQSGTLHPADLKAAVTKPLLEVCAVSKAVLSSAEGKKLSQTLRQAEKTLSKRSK

[8] = target: T4, Tyrosyl-tRNA synthetase, putative (Trypanosoma cruzi (strain CL Brener)); test: Trypanosoma cruzi tyrosyl tRNA synthetase (TcYRS) SOP; assay type: functional; conditions: 30 µM
[9] = target: Chromo domain-containing protein 1 (Saccharomyces cerevisiae (strain ATCC 204508 / S288c) (Baker's yeast)) (UniProt P32657); test: ScCHD-1 Enzyme Inhibition Assay; assay type: functional; conditions: 30 µM; also: in the data most compounds retested in dose-response had high values
Chromo domain-containing protein 1 (Saccharomyces cerevisiae (strain ATCC 204508 / S288c) (Baker's yeast)), sequence (P32657 whole entry, the tested form may be a part): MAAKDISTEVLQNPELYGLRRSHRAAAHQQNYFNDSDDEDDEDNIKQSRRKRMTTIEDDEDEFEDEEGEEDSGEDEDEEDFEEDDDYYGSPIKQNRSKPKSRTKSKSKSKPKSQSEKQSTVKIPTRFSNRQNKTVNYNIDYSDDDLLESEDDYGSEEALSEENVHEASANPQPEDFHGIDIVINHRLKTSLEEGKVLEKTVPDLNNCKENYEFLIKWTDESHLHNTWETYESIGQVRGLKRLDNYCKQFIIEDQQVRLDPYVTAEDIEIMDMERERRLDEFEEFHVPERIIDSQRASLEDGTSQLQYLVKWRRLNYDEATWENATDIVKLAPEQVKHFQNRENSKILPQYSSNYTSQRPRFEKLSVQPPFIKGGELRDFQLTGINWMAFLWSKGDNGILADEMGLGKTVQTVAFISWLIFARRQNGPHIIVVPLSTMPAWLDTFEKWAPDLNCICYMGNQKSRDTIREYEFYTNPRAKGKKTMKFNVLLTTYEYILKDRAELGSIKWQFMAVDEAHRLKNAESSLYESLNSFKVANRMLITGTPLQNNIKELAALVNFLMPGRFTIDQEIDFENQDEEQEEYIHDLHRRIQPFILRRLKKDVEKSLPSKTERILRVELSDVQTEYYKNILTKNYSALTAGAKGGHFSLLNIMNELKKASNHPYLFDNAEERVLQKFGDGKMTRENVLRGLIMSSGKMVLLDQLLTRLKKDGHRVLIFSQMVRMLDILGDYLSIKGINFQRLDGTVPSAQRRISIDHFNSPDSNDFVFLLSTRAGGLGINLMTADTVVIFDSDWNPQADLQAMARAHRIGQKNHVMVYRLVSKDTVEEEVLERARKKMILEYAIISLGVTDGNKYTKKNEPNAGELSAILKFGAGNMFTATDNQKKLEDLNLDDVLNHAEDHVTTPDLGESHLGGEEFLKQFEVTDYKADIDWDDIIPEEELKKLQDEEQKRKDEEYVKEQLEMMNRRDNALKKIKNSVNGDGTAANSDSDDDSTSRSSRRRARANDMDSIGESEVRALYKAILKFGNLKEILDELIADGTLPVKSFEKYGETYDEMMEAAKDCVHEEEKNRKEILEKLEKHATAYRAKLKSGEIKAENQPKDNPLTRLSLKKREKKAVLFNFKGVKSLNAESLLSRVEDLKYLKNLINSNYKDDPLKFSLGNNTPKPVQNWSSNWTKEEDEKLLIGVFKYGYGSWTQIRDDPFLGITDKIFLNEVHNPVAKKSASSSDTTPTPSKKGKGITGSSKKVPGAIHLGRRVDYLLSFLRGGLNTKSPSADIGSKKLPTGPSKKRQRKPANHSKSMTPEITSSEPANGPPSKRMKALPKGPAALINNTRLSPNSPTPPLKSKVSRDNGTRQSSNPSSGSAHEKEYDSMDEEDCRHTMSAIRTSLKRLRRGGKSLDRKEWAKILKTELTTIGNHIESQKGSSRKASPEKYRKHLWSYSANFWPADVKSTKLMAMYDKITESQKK

Protein translocase subunit SecA (Escherichia coli (strain K12)), sequence (P10408 whole entry): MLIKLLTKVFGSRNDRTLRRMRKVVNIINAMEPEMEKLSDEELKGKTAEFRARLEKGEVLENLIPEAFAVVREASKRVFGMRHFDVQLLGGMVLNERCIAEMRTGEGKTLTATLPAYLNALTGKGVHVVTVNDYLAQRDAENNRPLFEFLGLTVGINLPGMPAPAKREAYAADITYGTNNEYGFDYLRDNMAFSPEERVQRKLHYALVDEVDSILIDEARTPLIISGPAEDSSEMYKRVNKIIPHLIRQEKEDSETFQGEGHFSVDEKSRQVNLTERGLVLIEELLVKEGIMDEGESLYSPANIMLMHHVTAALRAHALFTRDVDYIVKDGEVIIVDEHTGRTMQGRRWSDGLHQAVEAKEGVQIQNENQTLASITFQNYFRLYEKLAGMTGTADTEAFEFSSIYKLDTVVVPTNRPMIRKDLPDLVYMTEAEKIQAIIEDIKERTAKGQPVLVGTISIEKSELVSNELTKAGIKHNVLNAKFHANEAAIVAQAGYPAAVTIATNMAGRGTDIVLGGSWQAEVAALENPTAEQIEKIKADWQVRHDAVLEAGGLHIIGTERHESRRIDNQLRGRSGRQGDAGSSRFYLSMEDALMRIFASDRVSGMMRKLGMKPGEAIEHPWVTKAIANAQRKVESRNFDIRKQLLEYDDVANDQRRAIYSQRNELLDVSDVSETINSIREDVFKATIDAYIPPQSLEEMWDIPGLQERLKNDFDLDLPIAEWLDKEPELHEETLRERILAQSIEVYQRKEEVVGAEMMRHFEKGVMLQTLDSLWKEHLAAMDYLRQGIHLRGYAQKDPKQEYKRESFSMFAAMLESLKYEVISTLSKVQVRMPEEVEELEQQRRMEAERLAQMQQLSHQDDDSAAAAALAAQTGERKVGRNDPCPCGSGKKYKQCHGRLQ

SMILES | Percent Effect [1] | Percent Effect [2] | Percent Effect [3] | Percent Effect [4] | Percent Effect (Trypanosoma cruzi) | Percent Effect [5] | Percent Effect [6] | Percent Effect (Homo sapiens) | Percent Effect [7] | Percent Effect [8] | Percent Effect [9]
COc1ccccc1C(=O)N1CCCC1Cn1cc(C)cn1 (stereo unspecified) | -3.53% | 18.9% | -13.2% | -6.09% | -4.25% | -2.81% | 4.68% | -3.42% | 11.3% | 18.5% | -4.38%
Cc1ccc2cnn(CCC(=O)Nc3c(C)nn(C)c3C)c2c1 | -3.51% | 5.2% | 2.92% | 2.18% | -4.03% | -4.14% | 5.16% | -0.975% | 2.15% | 8.64% | -0.912%
CNC(=O)CC1CCN(Cc2nc(-c3ccc(SC)cc3)oc2C)CC1 | -7% | 2.7% | -0.898% | 2.66% | -2.7% | -0.952% | 11.7% | 13.2% | 7.94% | 0% | -2.7%
Cc1nn(CC(C)C)c(N(C)C)c1CNCc1cccc2c1OCO2 | 3.79% | 13.5% | -13.1% | -3.94% | -8.02% | -12% | 16.9% | 13.9% | 7.39% | 11.1% | -4.83%
Cc1cccc(NC(=O)Cn2ncc(SCC(N)=O)c(Cl)c2=O)c1C | -3.9% | 5.48% | 4.95% | -15.5% | -4.31% | 3.18% | 22.5% | 17.6% | 5.38% | 5% | 79.5%
Cc1nc(C2CCCN(C(=O)c3cnn(C(C)(C)C)c3)C2)no1 (stereo unspecified) | -11.7% | 16.5% | -6.15% | -0.567% | 4.82% | -1.07% | 2.74% | -0.962% | 4.17% | 12.7% | -34.2%
Cc1ccsc1[C@@H]1CCN(C(=O)c2cc3ccccc3[nH]2)C[C@H]1O | -2.04% | -1.39% | 0.967% | -5.71% | -6.51% | -0.442% | 15.3% | 12.8% | -3.16% | -2.56% | 2.93%
Clc1snnc1CN1CCCC(Cn2cncn2)C1 (stereo unspecified) | -1.77% | 17.7% | -3.42% | -8.68% | 1.98% | -1.52% | 18.6% | 6.4% | 10.3% | 29.1% | -10.8%
CCC1CN(C(=O)Nc2cnc3c(cnn3C(C)C)c2)CCO1 (stereo unspecified) | 0.162% | 13.5% | -1.29% | 10.7% | -5.48% | 0.554% | 17.6% | 22.8% | 6.93% | 18.3% | -2.08%
CC1CN(CC(=O)Nc2nncs2)CCN1Cc1nccn1C (stereo unspecified) | -6.24% | 8.11% | -5.38% | -3.66% | -2.69% | 0.924% | 4.67% | 12% | 4.95% | 6.1% | 8.11%
O=S1(=O)CCCN1Cc1coc(-c2cccs2)n1 | -1.93% | 15.3% | -14.2% | 1.81% | 2.82% | 13.2% | 23.3% | -8.56% | 5.26% | 12.8% | -3.41%
